Source: PubChem
Sampled rows, rich in hits. Any-hit rate of the full collection: about 4.1%.
MITF TRPM1 inh – reduces MITF-dependent TRPM1 promoter luciferase signal. 0.83% of 330,000 active. SK-MEL-5 TRPM1 promoter luciferase, 24 h. inhibition, % at 12.5 µM. AID 488899;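 active = mean inhibition across replicates of 60% or more, whatever share of single replicates reaches that level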
Shn3 inh set2 – reduces Shn3 3'UTR luciferase signal in osteoblasts; Clone20 osteoblast Shn3 3'UTR firefly luciferase, 24 h; inhibition, % at 12.5 µM; 0.52% of 360,000 active; AID 588674;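 active = mean inhibition of at least 75% with every replicate also reaching 75%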;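 also: 0% = median of neutral control wells and 100% = pilot-screen positive control compound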
TROY NFkB inh – TROY signaling inhibition; AID 1347056; 0.98% of 360,000 active; Q293 LMP1-TROYcd NF-kB luciferase reporter, 4 h; inhibition, % at 10 µM;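 active = compounds whose plate-normalised and pattern-corrected inhibition of the luciferase reporter signal at the single screening dose is 50% or more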
Peg3 prom inh – inhibitors of Peg3 promoter. HeLa PEG-Prom luciferase reporter, luminescence, overnight. inhibition, % at 20 µM. 1.7% of 360,000 active. AID 588405;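 active = inhibition of at least 50% at 20 µM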
TWEAK-Fn14 inh – inhibitors of TWEAK-Fn14 interaction signaling | TWEAK-stimulated Fn14 reporter cells, luciferase luminescence, 8 h | AID 1159606 | 2% of 360,000 active | inhibition, % at 10 µM; in the data active = inhibition above about 50%
LMP1 NFkB inh – inhibitors of Epstein-Barr LMP1-induced NF-kappaB reporter; 0.69% of 350,000 active; LMP1-induced NF-kappaB luciferase reporter cells, luminescence; inhibition, % at 12.5 µM; in the data active = inhibition above about 41%;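 also: 0% = neutral control wells and 100% = reference inhibitor control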
* hit, by the source's call.

What do the screens show for `CC(C)c1ccc(N(CC(=O)NC(C)(C)C)C(=O)CCC(=O)Nc2nccs2)cc1`?
MITF TRPM1 inh: 6; Shn3 inh set2: 16; TROY NFkB inh: 23; Peg3 prom inh: 0; TWEAK-Fn14 inh: 2; LMP1 NFkB inh: -9

What do the screens show for `O=C(Cc1ccccc1)NCCS(=O)c1ccc(Cl)cc1` (centres undefined)?
MITF TRPM1 inh: 10; Shn3 inh set2: 92*; TROY NFkB inh: 12; Peg3 prom inh: 4; TWEAK-Fn14 inh: -6; LMP1 NFkB inh: -3

What do the screens show for `Cc1ccc(Cc2c(-c3ccccc3)nc3c4ccccc4ccn23)cc1`?
TROY NFkB inh: 67*; TWEAK-Fn14 inh: 59*

How did Cc1ccc(C(=O)Nc2nc(-c3ccccn3)cs2)cc1S(=O)(=O)N1CCOCC1 do in these assays?
MITF TRPM1 inh: 54; Shn3 inh set2: 90*; TROY NFkB inh: 11; Peg3 prom inh: 37; TWEAK-Fn14 inh: 35; LMP1 NFkB inh: 34

What do the screens show for `CC(Cc1cccs1)NC(=O)Nc1ccc(F)cc1` (centres undefined)?
MITF TRPM1 inh: -16; Shn3 inh set2: 89*; TROY NFkB inh: -28; Peg3 prom inh: -72; TWEAK-Fn14 inh: -15; LMP1 NFkB inh: -15

What do the screens show for `CCCN1CCC(N2CCCC(C(=O)O)C2)CC1` (centres undefined)?
MITF TRPM1 inh: -3; Shn3 inh set2: 11; TROY NFkB inh: 41; Peg3 prom inh: 37; TWEAK-Fn14 inh: 61*; LMP1 NFkB inh: 1

How did Cc1ccc(N(C(=O)c2nsc(Cl)c2Cl)C(C(=O)NC2CCCC2)c2ccc(O)cc2)cc1C (centres undefined) do in these assays?
MITF TRPM1 inh: -7; Shn3 inh set2: 5; TROY NFkB inh: -3; Peg3 prom inh: -56; TWEAK-Fn14 inh: 9; LMP1 NFkB inh: -22

Results for CCOCCCNCc1ccc(OC)cc1 ?
MITF TRPM1 inh: 2; Shn3 inh set2: -3; TROY NFkB inh: -11; Peg3 prom inh: 19; TWEAK-Fn14 inh: 18; LMP1 NFkB inh: -1

What do the screens show for `CCCN(CCC)C(=O)Cn1c2ccccc2c2nc(=O)cc(C)n21`?
MITF TRPM1 inh: 28; Shn3 inh set2: -11; TROY NFkB inh: 11; Peg3 prom inh: 32; TWEAK-Fn14 inh: 11; LMP1 NFkB inh: -1

What do the screens show for `C=CCSc1nnc(NC(=O)c2cn(CC)c3nc(C)ccc3c2=O)s1`?
MITF TRPM1 inh: -6; Shn3 inh set2: -5; TROY NFkB inh: 5; Peg3 prom inh: -7; TWEAK-Fn14 inh: 90*; LMP1 NFkB inh: 6

Results for CN(C)CCCNC(=O)/C(=C\c1ccc(-c2ccc(Br)cc2)o1)NC(=O)c1ccccc1 ?
MITF TRPM1 inh: 96*; Shn3 inh set2: -3; TROY NFkB inh: -21; Peg3 prom inh: 76*; TWEAK-Fn14 inh: -70; LMP1 NFkB inh: -2

How did COc1ccccc1CNc1ccc2c(c1)CCC2 do in these assays?
MITF TRPM1 inh: 0; Shn3 inh set2: -46; TROY NFkB inh: 47; Peg3 prom inh: -65; TWEAK-Fn14 inh: 66*; LMP1 NFkB inh: 7

Results for Cc1ccc(-c2nnc(SCC(=O)N/N=C/c3ccccc3C(=O)O)n2-c2ccc(C)cc2)cc1 ?
MITF TRPM1 inh: -1; Shn3 inh set2: 10; TROY NFkB inh: 0; Peg3 prom inh: 3; TWEAK-Fn14 inh: 92*; LMP1 NFkB inh: -2

What do the screens show for `COc1ccc(-c2cc3c(=O)n(CC(=O)Nc4cccc(Cl)c4)nc(C)n3n2)cc1`?
MITF TRPM1 inh: 10; Shn3 inh set2: 26; TROY NFkB inh: -12; Peg3 prom inh: 42; TWEAK-Fn14 inh: -36; LMP1 NFkB inh: 7

How did Cc1cc(C)nc(SCC(=O)Nc2ccnc3ccccc23)n1 do in these assays?
MITF TRPM1 inh: 18; Shn3 inh set2: inconclusive; TROY NFkB inh: 15; Peg3 prom inh: -11; TWEAK-Fn14 inh: 33; LMP1 NFkB inh: 7

How did CCC(=O)Nc1ccc(Nc2nc(C)c([N+](=O)[O-])c(Nc3ccc(NC(=O)CC)cc3)n2)cc1 do in these assays?
MITF TRPM1 inh: 12; Shn3 inh set2: 24; TROY NFkB inh: 6; Peg3 prom inh: 53*; TWEAK-Fn14 inh: 34; LMP1 NFkB inh: 4

What do the screens show for `Cc1cccc(NC(=O)c2cnc3sccn3c2=O)c1`?
Shn3 inh set2: -6; TROY NFkB inh: -13; Peg3 prom inh: -192; TWEAK-Fn14 inh: 24; LMP1 NFkB inh: 8

How did Cn1ccc2c(-c3ccc(F)cc3F)cc3c(c21)C1CCC3C1 (centres undefined) do in these assays?
Shn3 inh set2: -9; TROY NFkB inh: 1; Peg3 prom inh: -37; TWEAK-Fn14 inh: -15

How did COc1ccccc1NC(=O)Nc1nc(CC(=O)N2CCN(c3ccc(F)cc3)CC2)cs1 do in these assays?
MITF TRPM1 inh: -2; Shn3 inh set2: 35; TROY NFkB inh: 40; Peg3 prom inh: 45; TWEAK-Fn14 inh: 51*; LMP1 NFkB inh: -2

What do the screens show for `CCCCOCCCNC(=O)C[C@@H]1C[C@@]2(C(=O)OCC)CCC=C2N(Cc2ccccc2)C1=O`?
TROY NFkB inh: -18; TWEAK-Fn14 inh: 1

What do the screens show for `Cc1nn(C)c2c1NC(=O)CS2`?
Shn3 inh set2: -5; TROY NFkB inh: -12; Peg3 prom inh: -5; TWEAK-Fn14 inh: -25; LMP1 NFkB inh: 7

How did Cc1ccccc1-c1nnc(SCC(=O)Nc2ccc3c(c2)OCCO3)n1N do in these assays?
MITF TRPM1 inh: 9; Shn3 inh set2: -42; TROY NFkB inh: -2; Peg3 prom inh: -10; TWEAK-Fn14 inh: 9; LMP1 NFkB inh: 3

Results for COc1ccc(C)cc1NC(=O)ON=C1CCCCC1 ?
Shn3 inh set2: -15; TROY NFkB inh: -6; Peg3 prom inh: -73; TWEAK-Fn14 inh: -19

Results for CCc1ccc2c(c1)C1(NN=C(c3cccc4ccccc34)S1)C(=O)N2 (centres undefined) ?
MITF TRPM1 inh: 51; Shn3 inh set2: 66; TROY NFkB inh: 1; Peg3 prom inh: 51*; TWEAK-Fn14 inh: -17; LMP1 NFkB inh: 36

What do the screens show for `Clc1ccc(-c2nnc(NC3=NCCCCC3)o2)cc1`?
MITF TRPM1 inh: 12; Shn3 inh set2: 16; TROY NFkB inh: 66*; Peg3 prom inh: 8; TWEAK-Fn14 inh: 93*; LMP1 NFkB inh: 46*

Results for N/C(=N\OC(=O)c1ccc2ccccc2c1)c1ccccc1Cl ?
MITF TRPM1 inh: -76; Shn3 inh set2: -89; TROY NFkB inh: -42; Peg3 prom inh: 81*; TWEAK-Fn14 inh: -148; LMP1 NFkB inh: -67

What do the screens show for `COc1ccc(C2CC(=O)c3sc(NC(C)=O)nc3C2)cc1` (centres undefined)?
MITF TRPM1 inh: -23; Shn3 inh set2: -47; TROY NFkB inh: 62*; Peg3 prom inh: -11; TWEAK-Fn14 inh: 72*; LMP1 NFkB inh: -8

What do the screens show for `O=C(CN1CCCCC1)Nc1ccc(NC(=O)c2ccc(Cl)cc2)cc1Cl`?
MITF TRPM1 inh: -7; Shn3 inh set2: 7; TROY NFkB inh: -18; Peg3 prom inh: -8; TWEAK-Fn14 inh: -34; LMP1 NFkB inh: 15
